According to PubChem BioAssay AID504329 (Southern Research Specialized Biocontainment Screening …, 2011):
“And” between values parts separate entries of the source, which are not always exact repeats. Equal values may be shown once. Screen size: about 340,000 compounds; about 1,000 (0.29%) were called active. Not all results are given here. Entries with a potency or affinity are not part of this list. Values without a mark were called inactive. Cut-off read from the data, not from the text of the source: inconclusive = inhibition above about 27% without an active follow-up result; inactive = below that.

test: NS1A inhibition, H1N1 influenza, cell based functional assay (AID 504329); conditions: percent inhibition, at 12.5 µM, stronger effect = higher value

With `C=CCNC(=O)c1onc(CSc2ccc(F)cc2)c1C(=O)NCC=C` as the compound, how does the inhibition read?
Its inhibition is 8.73%.

Which inhibition does the source give for `CCOCCc1nnc(NC(=O)C2CC(=O)N(c3ccc(OCC)cc3)C2)s1` (stereo unspecified) here?
Its inhibition is -1.86%.

Which inhibition does the source give for `C[C@@H]1CC[C@@]2(O[C@H](CCO)C[C@H](O)[C@H]2O)O1` here?
Its inhibition is -1.57%.

Which inhibition does the source give for `CCCSc1nc(-c2ccccc2)cc(C(F)(F)F)c1C#N` here?
Its inhibition is -2.3%.

With `COc1ccc(N2CCN(C(=O)Cc3ncc(C(F)(F)F)cc3Cl)CC2)cc1` as the compound, how does the inhibition read?
The inhibition was -8.89%.

For `O=C(O)c1ccc(NS(=O)(=O)c2ccc3c(c2)C2C=CCC2C(c2ccccc2F)N3)cc1` (stereo unspecified), which inhibition is on record?
Its inhibition is 18.1%.

With `COc1ccc(NS(=O)(=O)c2ccc3c(c2)[C@H]2C=CC[C@H]2[C@@H](c2ccc(C(=O)O)cc2)N3)cc1` as the compound, how does the inhibition read?
The inhibition was 24.1%.

Which inhibition does the source give for `Cn1nnnc1SCC(=O)N1CCc2ccccc21` here?
Its inhibition is -9.92%.

Which inhibition does the source give for `O=C1/C(=C/c2ccncc2)N2CCC1CC2` here?
Its inhibition is -8.83%.

With `CC(C)CC(=O)Nc1nnc(SCC(=O)NCC2CCCO2)s1` (stereo unspecified) as the compound, how does the inhibition read?
Its inhibition is -4.89%.

With `CCc1nnc(NS(=O)(=O)c2ccc(N/C=C\C(=O)c3ccc(C)cc3)cc2)s1` as the compound, how does the inhibition read?
The inhibition was 2.79%.

For `COC(=O)c1ccccc1NC(=O)CSc1ncccn1`, which inhibition is on record?
The inhibition was -13.4%.

Which inhibition does the source give for `CC(=O)c1ccc(Nc2nc(C)cc(C)n2)cc1` here?
The inhibition was 0.38%.

For `Cc1cc(C)nc(NN2C(=O)C=CC2=O)n1`, which inhibition is on record?
Its inhibition is 0.34%.

For `Cn1c(SCC(=O)Nc2nccs2)nnc1-c1ccncc1`, which inhibition is on record?
The inhibition was 2.71%.

Which inhibition does the source give for `CCOC(=O)C(C)Oc1cccc2c(=O)n(CC(=O)NCCc3ccccc3)ccc12` (stereo unspecified) here?
The inhibition was 0.03%.

With `CC(C)C(OC(=O)c1cccs1)C(=O)NCc1ccc2c(c1)OCO2` (stereo unspecified) as the compound, how does the inhibition read?
Its inhibition is -1.71%.

Which inhibition does the source give for `Cc1cccc(NC(=O)c2ccc3nccnc3c2)c1C` here?
The inhibition was 0.36%.

With `COc1cc(NC(=O)c2ccccc2F)c(OC)cc1NC(=O)CN1CCCCC1` as the compound, how does the inhibition read?
Its inhibition is -0.03%.

For `N/C(=N\OC(=O)Cc1ccccc1)c1ccccn1`, which inhibition is on record?
The inhibition was -5.24%.

With `N/C(=N\OC(=O)Cc1ccccc1[N+](=O)[O-])c1ccccn1` as the compound, how does the inhibition read?
The inhibition was -3.44%.

For `Cc1c(OC(C)C(=O)NCC(O)c2ccccc2)ccc2c3c(c(=O)oc12)CCC3` (stereo unspecified), which inhibition is on record?
The inhibition was 3.79%.

With `CNC(=O)c1c(NC(=O)c2ccc(S(=O)(=O)N3CCCCC3C)cc2)sc2c1CCN(C)C2` (stereo unspecified) as the compound, how does the inhibition read?
The inhibition was -4.17%.

For `CCc1ccc(Nc2n[n+](-c3ccccc3)c(-c3cccc(Cl)c3Cl)s2)cc1`, which inhibition is on record?
The inhibition was -1.96%.

Which inhibition does the source give for `CCc1ccc(Nc2n[n+](-c3ccccc3)c(-c3cccc(C)c3)s2)cc1` here?
Its inhibition is -15%.

With `Fc1ccc(-[n+]2nc(Nc3ccccc3)sc2-c2cccc(Cl)c2Cl)cc1` as the compound, how does the inhibition read?
Its inhibition is 1.31%.

For `Fc1ccc(-[n+]2nc(Nc3ccccc3)sc2-c2c3ccccc3cc3ccccc23)cc1`, which inhibition is on record?
Its inhibition is 10.5%.

Which inhibition does the source give for `COc1ccc(S(=O)(=O)CCC(=O)N2CC(=O)N(CCc3ccccc3)C(=O)C2)cc1` here?
Its inhibition is -13.4%.

With `CSc1ncc(/C=C2/C(=O)NC(=O)N(C)C2=O)cn1` as the compound, how does the inhibition read?
The inhibition was 6.14%.

For `CC1Cc2ccccc2N1C(=O)c1ccc2c(c1)OCO2` (stereo unspecified), which inhibition is on record?
Its inhibition is -9.71%.

With `CCCOc1cccc(OCC(=O)Nc2nc3ccccc3[nH]2)c1` as the compound, how does the inhibition read?
The inhibition was -2.2%.

Which inhibition does the source give for `CC(C)/C=C1\CC/C(=C\c2ccc(N(C)C)cc2)C1=O` here?
The inhibition was -9.13%.

For `CN(C)c1ccc(/C=C2\CCC/C(=C\c3ccccc3)C2=O)cc1`, which inhibition is on record?
Its inhibition is -5.05%.

With `O=C1C(=O)N(CCCn2ccnc2)C(c2ccc(Cl)cc2)/C1=C(\O)c1ccc2c(c1)OCCO2` (stereo unspecified) as the compound, how does the inhibition read?
Its inhibition is 4.67%.

Which inhibition does the source give for `Cc1ccc(SCC(=O)NCCc2ccccc2)cc1` here?
The inhibition was 4.08%.

With `O=C(Nc1ccc2c(c1)OCO2)C1COc2ccccc2O1` (stereo unspecified) as the compound, how does the inhibition read?
Its inhibition is -3.64%.

For `O=C(Nc1cc([N+](=O)[O-])c2[nH]c(=O)c3ccccc3c2c1)C(F)(F)F`, which inhibition is on record?
The inhibition was 1.69%.

For `c1ccc(CN2CCC(CNc3ncnc4ccccc34)C2)cc1` (stereo unspecified), which inhibition is on record?
Its inhibition is -2.71%.

With `O=C(CC1CC2CCC1C2)Nc1nc(-c2ccccn2)cs1` (stereo unspecified) as the compound, how does the inhibition read?
Its inhibition is -17.9%.

Which inhibition does the source give for `O=C(CN1C(=O)CCC1=O)Nc1nc(-c2ccc3ccccc3c2)cs1` here?
Its inhibition is -4.5%.

For `O=C(CCN1C(=O)C2CCCCC2C1=O)Nc1nc(-c2ccccc2)cs1` (stereo unspecified), which inhibition is on record?
The inhibition was 12.8%.

With `O=C(CN1C(=O)CCC1=O)Nc1nc(-c2cccs2)cs1` as the compound, how does the inhibition read?
The inhibition was -13.6%.

For `O=C(CN1C(=O)C2CCCCC2C1=O)Nc1nc(-c2ccc(F)cc2)cs1` (stereo unspecified), which inhibition is on record?
Its inhibition is -0.75%.

Which inhibition does the source give for `CC1(c2ccccc2)NC(=O)N(CC(=O)Nc2nc(-c3ccccn3)cs2)C1=O` (stereo unspecified) here?
Its inhibition is 17.7%.

For `O=C(Nc1nc(-c2ccccn2)cs1)C1CCCC1`, which inhibition is on record?
The inhibition was -0.49%.

Which inhibition does the source give for `O=C(Nc1nc(-c2ccccn2)cs1)C1CC1` here?
The inhibition was 15.6%.

With `N#Cc1cc(-c2cccc(Cl)c2)c[nH]c1=O` as the compound, how does the inhibition read?
Its inhibition is 3.18%.

For `Cc1ccc(C(=O)Nc2cccc(C(=O)NCc3ccco3)c2)cc1`, which inhibition is on record?
Its inhibition is 0.66%.

Which inhibition does the source give for `COc1ccc(C(=O)NCCSCc2cccc(Cl)c2)cc1OC` here?
Its inhibition is -9.42%.

Which inhibition does the source give for `O=C(CCN1CCN(c2ccc(F)cc2)CC1)Nc1ccc(F)cc1` here?
Its inhibition is 8.96%.

For `CC(C)(C)c1cc(C(=O)N2CCc3ccccc32)ccn1`, which inhibition is on record?
Its inhibition is -21.7%.

With `CC(=O)Nc1sc(C)c(C)c1C(=O)OCC(=O)NC(C)c1ccccc1` (stereo unspecified) as the compound, how does the inhibition read?
Its inhibition is -5.54%.

Which inhibition does the source give for `Cc1ccc(S(=O)(=O)Nc2nc3ccccc3nc2NCC2CCCO2)cc1C` (stereo unspecified) here?
The inhibition was -0.91%.

With `O=C1CC(c2ccc(O)cc2)Oc2cc(O)ccc21` (stereo unspecified) as the compound, how does the inhibition read?
The inhibition was -6.8%.

With `O=C(COc1ccccc1)N[C@@H]1c2ccccc2CC[C@H]1OCc1ccccc1` as the compound, how does the inhibition read?
The inhibition was -3.28%.

Which inhibition does the source give for `CCN(CC)CCC(c1ccc2c(c1)OCO2)c1c(OC)cc(OC)c2c(-c3ccccc3)cc(=O)oc12` (stereo unspecified) here?
The inhibition was 15.2%.

Which inhibition does the source give for `COc1ccc(C(CCN2CCCCC2)c2c(OC)cc(OC)c3c(-c4ccccc4)cc(=O)oc23)cc1` (stereo unspecified) here?
The inhibition was 3.17%.

Which inhibition does the source give for `COc1ccc(C(CCN2CCCC(C)C2)c2c(OC)cc(OC)c3c(-c4ccccc4)cc(=O)oc23)cc1` (stereo unspecified) here?
The inhibition was 10.3%.

Which inhibition does the source give for `COc1cc(OC)c2c(-c3ccccc3)cc(=O)oc2c1C(CCN1CCCC(C)C1)c1ccc2c(c1)OCO2` (stereo unspecified) here?
The inhibition was 17.6%.

Which inhibition does the source give for `CCN(CC)CCC(c1cc(OC)c(OC)c(OC)c1)c1c(OC)cc(OC)c2c(-c3ccccc3)cc(=O)oc12` (stereo unspecified) here?
Its inhibition is -1.61%.

For `COc1cc(OC)c2c(-c3ccccc3)cc(=O)oc2c1C(CCN1CCOCC1)c1ccc(N(C)C)cc1` (stereo unspecified), which inhibition is on record?
Its inhibition is 9.77%.

With `O=C(NCCc1ccccn1)c1ccc(NS(=O)(=O)c2ccc(F)cc2)cc1` as the compound, how does the inhibition read?
The inhibition was -1.36%.

Which inhibition does the source give for `COc1cccc(OCC(=O)NNC(=O)c2ccc3ccccc3c2O)c1` here?
Its inhibition is 3.46%.

With `CS(=O)(=O)N1N=C(c2ccco2)CC1c1ccco1` (stereo unspecified) as the compound, how does the inhibition read?
The inhibition was 0.65%.

Which inhibition does the source give for `CC(NC(=O)CN(c1cccc(C(F)(F)F)c1)S(=O)(=O)c1ccc(Cl)c([N+](=O)[O-])c1)c1ccccc1` (stereo unspecified) here?
The inhibition was -1.19%.

For `N#Cc1ccc(C(=O)Nc2cccc3ccccc23)c(F)c1`, which inhibition is on record?
The inhibition was 4.06%.

With `CN1C(N)=NC(=O)/C1=C/c1ccc(OC(F)(F)F)cc1` as the compound, how does the inhibition read?
The inhibition was -2.53%.

With `CCOC(=O)c1ccccc1NC(=O)CN(c1ccccc1OCC)S(C)(=O)=O` as the compound, how does the inhibition read?
The inhibition was 0.08%.

Which inhibition does the source give for `Cc1ccc(NC(=O)C2CCN(S(=O)(=O)c3ccc(C(C)(C)C)cc3)CC2)cc1S(=O)(=O)N1CCOCC1` here?
Its inhibition is -3.38%.

For `CCCN(CCC)S(=O)(=O)c1ccc(NS(C)(=O)=O)cc1`, which inhibition is on record?
The inhibition was -0.06%.

For `O=C(O)c1ccc(S(=O)(=O)/N=C2\C=C(Nc3ccccc3F)C(=O)c3ccccc32)cc1`, which inhibition is on record?
Its inhibition is 14.7%.

With `COC(=O)c1ccccc1NC(=O)c1cccs1` as the compound, how does the inhibition read?
The inhibition was 11.6%.

With `Cc1ccc(Cl)cc1NC1=C/C(=N\S(=O)(=O)c2cccs2)c2ccccc2C1=O` as the compound, how does the inhibition read?
The inhibition was 17.4% and 16.6%.

Which inhibition does the source give for `Cc1ccccc1NC1=C/C(=N\S(=O)(=O)c2ccc(C(=O)O)cc2)c2ccccc2C1=O` here?
The inhibition was 4.65%.

With `COC(=O)c1cccc(NS(=O)(=O)c2cccs2)c1C` as the compound, how does the inhibition read?
The inhibition was 1.41%.

Which inhibition does the source give for `COC(=O)c1cc(NS(=O)(=O)c2cccs2)cc(NS(=O)(=O)c2cccs2)c1` here?
Its inhibition is -13.7%.

Which inhibition does the source give for `COc1ccccc1S(=O)(=O)Cc1ccc(C(=O)N2CCN(c3ccc(C)cc3)C(C)C2)o1` (stereo unspecified) here?
Its inhibition is 9.7%.

For `CC(C)COC(=O)c1ccccc1C(=O)OCC(C)C`, which inhibition is on record?
The inhibition was 2.41%.

With `COC(=O)c1ccc2c(c1O)C(=O)c1ccccc1C2=O` as the compound, how does the inhibition read?
The inhibition was 4.41%.

For `CCN(CC)c1ccc(O)c(C=Nc2ccc(C)c(C)c2)c1`, which inhibition is on record?
The inhibition was -19.5%.

With `COc1ccc2c(O)c(-c3c(C)cc(C)cc3C)c(=O)[nH]c2c1` as the compound, how does the inhibition read?
Its inhibition is 10.4%.

With `COc1ccc(/C=C(/NC(=O)c2ccco2)C(=O)Nc2ccc(C(=O)O)cc2)cc1` as the compound, how does the inhibition read?
The inhibition was -7.59%.

Which inhibition does the source give for `COC(CNC(=O)c1ccc(N2CCc3ccccc32)c([N+](=O)[O-])c1)OC` here?
Its inhibition is 10.7%.

For `O=C(O)c1ccc(N2CCc3ccccc32)c([N+](=O)[O-])c1`, which inhibition is on record?
The inhibition was 4.7%.

With `COCC(COS(N)(=O)=O)C(C)C` (stereo unspecified) as the compound, how does the inhibition read?
The inhibition was 9.46%.

For `CCc1nc(N2CCN(C(=O)c3ccccc3)CC2)c2c3c(sc2n1)CCCC3`, which inhibition is on record?
Its inhibition is 2.27%.

With `Cc1c2ccccc2cc[n+]1CCCS(=O)(=O)[O-]` as the compound, how does the inhibition read?
Its inhibition is 5.16%.

Which inhibition does the source give for `CCOc1ccc(C(=O)Nc2ncn[nH]2)cc1` here?
Its inhibition is -3.3%.

For `COc1cc(NCc2ccccc2)c2ncn(C(C)C)c2c1`, which inhibition is on record?
Its inhibition is 0.83%.

With `CCC(CO)Oc1cc(NCc2ccccc2)c2ncn(C(C)C)c2c1` (stereo unspecified) as the compound, how does the inhibition read?
The inhibition was 3.05%.

Which inhibition does the source give for `Cc1ccc2c(c1)c(N=Nc1cccc(C(=O)O)c1)c(O)n2C` here?
Its inhibition is -0.45%.
